Test results from PubChem BioAssay AID440 (NMMLSC, 2006).
About 180 (0.75%) of roughly 24,000 compounds were called active. Rule as the data show it: active = inhibition above about 30%; inconclusive = no clear call, values can overlap the other calls; inactive = below that. Shown is part of a subset that was picked to be rich in actives.

biological target: fMet-Leu-Phe receptor (Homo sapiens) (UniProt P21462); assay: human FPR ligands by binding competition, primary screen, cell-based, FPRL1 counter-screen, flow cytometry (AID 440); conditions: FPR-expressing cells, fluorescent ligand binding, stronger effect = higher value, concentration not given here;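 also: 0% = buffer wells and 100% = receptor blocker peptide wells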
Sequence (P21462 whole entry, looked up): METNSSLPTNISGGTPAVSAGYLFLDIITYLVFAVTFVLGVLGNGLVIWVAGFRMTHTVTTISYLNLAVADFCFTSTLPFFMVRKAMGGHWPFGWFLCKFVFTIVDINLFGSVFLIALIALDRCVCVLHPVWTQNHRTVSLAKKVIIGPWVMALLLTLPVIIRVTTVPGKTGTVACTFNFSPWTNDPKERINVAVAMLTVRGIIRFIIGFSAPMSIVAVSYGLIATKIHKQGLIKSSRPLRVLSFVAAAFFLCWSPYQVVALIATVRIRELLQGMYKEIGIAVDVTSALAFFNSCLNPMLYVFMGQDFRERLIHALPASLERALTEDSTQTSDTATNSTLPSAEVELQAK

Structure (SMILES)	inhibition
O=C(c1ccccc1)c1cccn1CC(=O)N1CCN(c2ccc(F)cc2)CC1	0.2% (inactive)
O=C1C(=O)N(CCN2CCOCC2)C(c2ccccn2)/C1=C(/O)c1ccc(Cl)cc1 (stereo not given)	13.6% (inactive)
O=C1c2ccncc2C(=O)N1C1CCCCC1	0.9% (inactive)
CC(=O)C1=C(O)C(=O)N(c2ccc(S(N)(=O)=O)cc2)C1c1ccccc1F (stereo not given)	-10.4% (inactive)
COc1ccc(-c2ccc(Nc3ccc(S(=O)(=O)N4CCCC4)cc3)nn2)cc1OC	-6.4% (inactive)
Cc1cc(=O)n(C)c(=O)n1CCCNc1ccccc1	-1.3% (inactive)
CCN(Cc1ccccc1)C(=O)CSc1nc(C)cc2c1C(=O)OC2	2% (inactive)
O=c1c(-c2ccccc2)coc2c(CN3CCOCC3)c(O)ccc12	-5.5% (inactive)
CC(C)COC(=O)C1C2C=CC3(CN(C(C)c4ccc(Br)cc4)C(=O)C13)O2 (stereo not given)	-6.6% (inactive)
CCN(CC)CCNC(=O)Cn1cnc2sc(C)c(S(=O)(=O)N3CCOCC3)c2c1=O	-9.4% (inactive)
c1ccc(Cc2nn3c(Cn4cnc5ccccc54)nnc3s2)cc1	4.2% (inactive)
O=C(O)[C@@H]1CCCN1c1ncnc2sc3c(c12)CCC3	8.1% (inactive)
CCCC(=O)Nc1nnc(CC(=O)OCC)s1	9.1% (inactive)
O=C(Nc1ccccc1C(=O)N1CCOCC1)C1CCC(=O)N1C1CCCC1 (stereo not given)	-0.6% (inactive)
COCc1cc(C)nc(SCC(=O)Nc2cccc(C)c2)c1C#N	-8.6% (inactive)
Cc1ccc2cccc(O)c2[n+]1[O-]	0.7% (inactive)
COCCCN1C(=O)C(=O)/C(=C(/O)c2ccc3c(c2)CC(C)O3)C1c1cccnc1 (stereo not given)	33.5% (active)
COc1ccc(CNC(=O)C2CCN(S(=O)(=O)N3CCOCC3)CC2)cc1	-0.9% (inactive)
COCCOC(=O)C1=C(C)NC(=O)CC1c1cc2c(cc1Br)OCO2 (stereo not given)	-1.8% (inactive)
CCCC(NC(=O)c1ccccc1)c1nc2ccccc2n1Cc1ccc(C(=O)OC)o1 (stereo not given)	24.2% (inactive)
O=c1c(-c2ccc3c(c2)OCCO3)c(C(F)(F)F)oc2cc(O)cc(O)c12	-6.7% (inactive)
CCCCOc1ccc(C(=O)NCc2ccco2)cc1	0.1% (inactive)
CCC(C(=O)Nc1ncccn1)(C(F)(F)F)C(F)(F)F	-1.6% (inactive)
O=C(C1=C(O)C(=O)N(Cc2ccccc2)C1c1cccnc1)c1ccco1 (stereo not given)	36% (active)
Cc1cccc(-n2nc3c(c2NC(=O)c2ccc(Br)o2)CSC3)c1C	6.4% (inactive)
O=C(C1=C(O)C(=O)N(Cc2ccccc2)C1c1ccco1)c1ccco1 (stereo not given)	43.1% (active)
CSc1sc(C)cc1C1C(C#N)=C(N)N(c2cccnc2)C2=C1C(=O)CCC2 (stereo not given)	4.3% (inactive)
C/C(CC(O)(/C=N/O)c1ccccc1)=N\O (stereo not given)	7.2% (inactive)

Structure (SMILES)	inhibition
COC(=O)c1cc(S(=O)(=O)NC2CCN(Cc3ccccc3)CC2)cn1C	-4.4% (inactive)
Cc1cc(C(=O)O)c(S(C)(=O)=O)s1	-3.8% (inactive)
Cc1nc2ccc(S(=O)(=O)NCC(=O)NCCN3CCCCC3C)cc2s1 (stereo not given)	-4.2% (inactive)
Cc1cc(Cl)c(S(=O)(=O)Nc2ccc3c(c2)OCCO3)cc1OCC(N)=O	-7.6% (inactive)
CCCCCCn1c(CN2CCCCC2)nc2c1c(=O)n(C)c(=O)n2C	-5.5% (inactive)
CC1=C(C(=O)OCc2ccccc2)C(c2ccco2)n2ncnc2N1 (stereo not given)	-4.9% (inactive)
O=C(CN1CCN(S(=O)(=O)c2ccc(F)cc2)CC1)Nc1ccccc1F	5.7% (inactive)
CCOC(=O)c1c(C)c(C(=O)NCCc2ccc(S(N)(=O)=O)cc2)c(C)n1CC	-11.9% (inactive)
N#CCCN1CCN(S(=O)(=O)c2ccc(S(=O)(=O)NC3CC3)cc2)CC1	-1.2% (inactive)
O=C(O)Cc1ccc(-c2ccccc2)cc1	3.8% (inactive)
Cc1ccnc(N2C(=O)c3ccccc3C2Nc2ccc3c(c2)OCCO3)c1 (stereo not given)	-0.2% (inactive)
CSc1ccc(NC(=O)N2CC(C)OC(C)C2)cc1 (stereo not given)	-6.4% (inactive)
CCN1CCN(Cc2c(O)ccc3c(=O)c(-c4ccc(OC)c(OC)c4)c(C(F)(F)F)oc23)CC1	-8.1% (inactive)
COc1ccc(/C(O)=C2\C(=O)C(=O)N(Cc3ccco3)C2c2ccc(OC)cc2OC)cc1 (stereo not given)	38% (active)
CCOc1ccccc1C(=O)NCCCn1ccnc1	-3.4% (inactive)
O=C(c1cccnc1NCc1ccccc1)N1CCOCC1	-10.6% (inactive)
Cc1cc(N2C(=O)C(=O)/C(=C(/O)c3ccccc3)C2c2cccc(Br)c2)no1 (stereo not given)	-1.3% (inactive)
COc1cccc(-n2cc(C(=O)O)c3ccccc3c2=O)c1	-2.1% (inactive)
Cc1ccc(NC(=O)c2nc[nH]c2C(=O)N2CCCCC2)c(C(=O)c2ccccc2)c1	-3.6% (inactive)
CCOC(=O)c1ccc(CS(=O)c2ccc(Cl)cc2)o1 (stereo not given)	-1.1% (inactive)
COc1ccc(/C(O)=C2/C(=O)C(=O)N(CCCN(C)C)C2c2ccccc2)cc1OC (stereo not given)	-8.5% (inactive)
CCCOc1ccc(C2c3c(oc4cc(C)c(C)cc4c3=O)C(=O)N2CCCN2CCOCC2)cc1 (stereo not given)	5.8% (inactive)
Cn1cccc1Cc1nnc(SCC(=O)NCc2ccc3c(c2)OCO3)n1CCc1ccccc1	4.8% (inactive)
Cc1ccc2nc(NC(=O)C3CCN(S(=O)(=O)c4ccc5c(c4)oc(=O)n5C)CC3)sc2c1	-18.8% (inactive)
CCOC(=O)c1oc2c(CN3CCN(C)CC3)c(O)ccc2c(=O)c1-c1ccc(Br)cc1	-5.9% (inactive)
COC(=O)Nc1ccc(S(=O)(=O)N(C)CC(F)(F)C(F)F)cc1	1% (inactive)
O=C(C1=C(O)C(=O)N(c2ncccn2)C1c1cccs1)c1ccco1 (stereo not given)	-4.1% (inactive)
